This is part of a sample that, as a whole, favours compounds with a hit. Of some 79,000 tested, about 15% had one in any assay. Rule as the data show it: active = growth inhibition above about 70%; inactive = the rest.
Experiments:
[1] = NCI Yeast Anticancer Drug Screen. Data for the rad50 strain (AID 155);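 also: 0% = growth of vehicle-only cultures of the same strain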; details: S. cerevisiae rad50 strain growth inhibition; at 50.0 µM; hits give high values
Method in brief: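 Compounds were tested on a yeast strain with an engineered DNA damage repair alteration; the reported value is growth inhibition normalised to vehicle treatment.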

[2] = NCI Yeast Anticancer Drug Screen. Data for the mec2-1 strain (AID 157); details: S. cerevisiae mec2-1 strain, at 50.0 µM, hits give high values
Method in brief: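 mec2-1 yeast strain, carrying an alteration in DNA damage repair or cell cycle control, was exposed to compounds; growth inhibition was measured relative to vehicle-treated controls.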

[3] = NCI Yeast Anticancer Drug Screen. Data for the sgs1 mgt1 strain (AID 161);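 also: 0% = growth of cultures given vehicle only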; details: S. cerevisiae sgs1 mgt1 strain, at 50.0 µM, hits give high values
Method in brief: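 This yeast growth screen uses a strain with defined DNA-repair lesions; compound-treated growth is compared with vehicle-treated growth.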

[4] = NCI Yeast Anticancer Drug Screen. Data for the cln2 rad14 strain (AID 165);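 also: 0% = growth equal to vehicle treated cultures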; details: S. cerevisiae cln2 rad14 strain, at 50.0 µM, hits give high values
Method in brief: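 Yeast carrying cln2 and rad14 alterations (cell cycle control and DNA damage repair) were exposed to compounds. Growth inhibition was measured against vehicle-treated controls.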

[5] = NCI Yeast Anticancer Drug Screen. Data for the bub3 strain (AID 167); details: S. cerevisiae bub3 mutant strain, at 50.0 µM, hits give high values
Method in brief: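 Growth of a checkpoint-deficient yeast mutant is measured after compound exposure. Values represent inhibition relative to vehicle.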

[6] = NCI Yeast Anticancer Drug Screen. Data for the mlh1 rad18 strain (AID 175); details: S. cerevisiae mlh1 rad18 strain growth inhibition; at 50.0 µM; hits give high values
Method in brief: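 Growth inhibition of the yeast strain was measured after compound exposure and expressed relative to vehicle-treated controls. The strain carries defined defects in DNA damage repair.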

Measured: growth inhibition

CN(C)c1ccc(SC2OC(CO)C(O)C(O)C2O)cc1 (stereo not given)
inactive: [1] -12.8% | [2] -5.25% | [3] -7.3% | [4] -54.5% | [5] 3.7% | [6] -10%

c1ccc(-n2cccc2)cc1
inactive: [1] 7.4% | [2] 7.05% | [3] 9.25% | [4] -30% | [5] -3.7% | [6] -11.6%

O=C1C=C[C@@H](COC2OC(CO)C(O)C(O)C2O)O1 (stereo not given in full)
inactive: [1] 6.35% | [2] -28.8% | [3] 5.25% | [4] 15.8% | [5] 24.9% | [6] 27.8%

CCCNC(=O)c1nc(SC)sc1NC(=O)c1ccccc1
inactive: [1] 10.3% | [2] 3.5% | [3] -50.1% | [4] 17.6% | [5] 1.95% | [6] 10.9%

CSc1ccc2c(c1)Cc1cc(NC(C)=O)ccc1-2
inactive: [1] 8.8% | [2] -9.05% | [3] -4.25% | [4] -12.3% | [5] -11.8% | [6] 1.05%

O=C(CN1C(=O)c2ccccc2C1=O)NC1(C(=O)O)CCCC1
inactive: [1] -3.25% | [2] -14% | [3] -27.9% | [4] -2.65% | [5] -30.8% | [6] -0.15%

CC(C)C(C)(C)C(N)=O
inactive: [1] -4.5% | [2] -0.95% | [3] -9.1% | [4] 13.9% | [5] 19.6% | [6] 0.95%

O=[N+]([O-])c1cccc(/C=[N+](\[O-])c2ccccc2)c1
inactive: [1] -3.45% | [2] 8.2% | [3] 13% | [4] -38.6% | [5] -16.9% | [6] 0.6%

COC(=O)C12c3ccccc3C3C(c4ccccc41)C32 (stereo not given)
inactive: [1] 11.9% | [2] 13.5% | [3] 22.8% | [4] 17.6% | [5] 2.2% | [6] 20.6%

COC1/C=C/OC2(C)Oc3c(C)c(O)c4c(c3C2=O)C(N)=C(Nc2ccccc2)C(=NC(=O)C(C)=CC=CC(C)C(O)C(C)C(O)C(C)C(OC(C)=O)C1C)C4=O (stereo not given)
inactive: [1] 15.5% | [2] 45.5% | [3] 41.9% | [4] 46.5% | [5] 16.9% | [6] 39.9%

Cn1cnc(CC(=O)O)c1
inactive: [1] 4.85% | [2] -6.6% | [3] -12.5% | [4] 5.25% | [5] 11% | [6] -0.05%

NC(=O)C(N)CC(=O)O (stereo not given)
inactive: [1] 6.15% | [2] -5.9% | [3] -3.1% | [4] -16.1% | [5] 6.5% | [6] 11.1%

CC1=C(O)c2cc3c(cc2C(=O)C1=O)OCO3
inactive: [1] -21.5% | [2] -0.95% | [3] -15% | [4] -15.6% | [5] -18.4% | [6] 26.9%

C#CC(C)(O)CC(C)C (stereo not given)
inactive: [1] 1.9% | [2] -1.2% | [3] -8.6% | [4] -73.7% | [5] 6.65% | [6] -71.7%

CCc1cc2c(oc3c4ccccc4ccc23)c(=O)[nH]1
inactive: [1] -8.95% | [2] -12.6% | [3] -15.7% | [4] -14.3% | [5] -25.4% | [6] -7.55%

CCOC(=O)C(C#N)(Cc1ccccc1CC(C#N)(NC(C)=O)C(=O)OCC)NC(C)=O (stereo not given)
inactive: [1] -4.9% | [2] -0.25% | [3] -10.1% | [4] -0.3% | [5] -3.4% | [6] 10.7%

Clc1c(Cl)c(Cl)c(CSCc2c(Cl)c(Cl)c(Cl)c(Cl)c2Cl)c(Cl)c1Cl
inactive: [1] -16.2% | [2] -7% | [3] -12.2% | [4] -31.9% | [5] 2.1% | [6] -13.3%

CCC1C(=O)OCc2c1cc1n(c2=O)C(CC)c2c-1nc1ccccc1c2Cl (stereo not given)
inactive: [1] 57.4% | [2] 14.6% | [3] 8.15% | [4] -28.3% | [5] -2.95% | [6] 4.55%

CCOC(=O)C[n+]1cccc(Br)c1
inactive: [1] -2.6% | [2] 6.45% | [3] -6.85% | [4] -6.5% | [5] 16.3% | [6] -0.45%

COC(=O)C1[C@@H](C(=O)OC)C12C=Cc1ccccc1C=C2 (stereo not given in full)
inactive: [1] -33.2% | [2] -47% | [3] -50.2% | [4] 1.05% | [5] -28.6% | [6] -25.4%

Source: PubChem BioAssay (NCI)
